Results taken from the supplement of paper PMC8975748.
Counter-ions that a name gives are not always drawn.

Each compound was assayed on Saccharomyces cerevisiae BY4741 SeMeCo community (assay: z-score of subpopulation abundance vs DMSO median, subpopulation auxotrophic for M; higher = larger share of this subpopulation than in DMSO controls). Conditions: 10 µM; 24 h; SM minimal medium; subpopulation (auxotrophy): M.
Procedure: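 Fluorescent four-plasmid SeMeCo (self-establishing metabolically cooperating S. cerevisiae BY4741 community; plasmids pH-mRuby2, pL-mWasabi, pU-eCFP, pM-TagRFP657) was grown 24 h in minimal SM medium with each Selleck FDA-approved drug at 10 µM in 384-well plates. Cells were fixed and imaged by high-content confocal microscopy. For each auxotrophic subpopulation (and the prototroph), a z-score gives the deviation from the DMSO vehicle-control population median.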

| Structure (SMILES) | z-score of subpopulation abundance |
| --- | --- |
| Cc1ccc(Sc2ccccc2N2CCNCC2)c(C)c1 | -0.9 |
| COc1ccc2[nH]c([S@@+]([O-])Cc3ncc(C)c(OC)c3C)nc2c1 [NEXIUM (esomeprazole magnesium)] | 0.2 |
| CC1=C[C@H]2C(=O)O[C@H]3C[C@@H](C/C=C(\C)C[C@@H](C)/C=C/C=C4\CO[C@H](/C1=N\O)[C@@]42O)O[C@@]1(CC[C@H](C)[C@@H](C)O1)C3.CC[C@H]1O[C@]2(CC[C@@H]1C)C[C@@H]1C[C@@H](C/C=C(\C)C[C@@H](C)/C=C/C=C3\CO[C@@H]4/C(=N\O)C(C)=C[C@@H](C(=O)O1)[C@]34O)O2 [Milbemycin Oxime] | -1.4 |
| CN1[C@@H](CC(=O)c2ccccc2)CCC[C@H]1C[C@H](O)c1ccccc1 [Lobeline hydrochloride] | 1.16 |
| CCCN[C@H]1CCc2nc(N)sc2C1 [Pramipexole dihydrochloride] | -0.32 |
| CCCOc1ccc(C(=O)OCCN(CC)CC)cc1N [Proparacaine HCl] | -0.55 |
| OCc1ccc(Cl)cc1Cl [2,4-dichlorobenzyl alcohol] | -0.73 |
| Nc1ccc(S(N)(=O)=O)cc1 [Sulfanilamide] | -0.87 |
| O=c1ccn(C2CC(O)C(CO)O2)c(=O)[nH]1 (stereo not given) [2-deoxyuridine] | 0.17 |
| CC(=O)Oc1ccccc1C(=O)O [Aspirin] | 1.14 |
| N#C/C(=C1/SC[C@@H](c2ccc(Cl)cc2Cl)S1)n1ccnc1 [Luliconazole] | -2.68 |
| O=C(CCCN1CCN(c2ccccn2)CC1)c1ccc(F)cc1 [Azaperone] | 0 |
| CC1(C)S[C@@H]2[C@H](NC(=O)[C@H](N)c3ccc(O)cc3)C(=O)N2[C@H]1C(=O)O [Amoxicillin] | 0.35 |
| CO[C@@H]1[C@@H](OC(N)=O)[C@@H](O)[C@H](Oc2ccc3c(O)c(NC(=O)c4ccc(O)c(CC=C(C)C)c4)c(=O)oc3c2C)OC1(C)C [Novobiocin Sodium] | -0.26 |
| Cc1ccc(-c2ncc(Cl)cc2-c2ccc(S(C)(=O)=O)cc2)cn1 [Etoricoxib] | 0.51 |
| CO[C@@H]1[C@@H](O[C@@H]2O[C@H](C)[C@@H](O[C@H]3C[C@@](C)(O)[C@@H](O)[C@H](C)O3)[C@H](N(C)C)[C@H]2O)[C@@H](CC=O)C[C@@H](C)[C@@H](O[C@H]2CC[C@H](N(C)C)[C@@H](C)O2)/C=C/C=C/C[C@@H](C)OC(=O)C[C@H]1OC(C)=O [Acetylspiramycin (ASPM)] | -0.27 |
| Oc1c(Cl)cc(Cl)c2cccnc12 [Chloroxine] | 3.4 |
| C=CCN1CCCC1CNC(=O)c1cc2nn[nH]c2cc1OC (stereo not given) [Alizapride HCl] | -0.5 |
| Cc1ncc([N+](=O)[O-])n1CCO [Metronidazole] | 0.32 |
| Cc1onc(-c2ccccc2)c1C(=O)N[C@@H]1C(=O)N2[C@@H]1SC(C)(C)[C@@H]2C(=O)O [Oxacillin sodium monohydrate] | 0.02 |

| Structure (SMILES) | z-score of subpopulation abundance |
| --- | --- |
| COc1ccc2cc3[n+](cc2c1OC)CCc1cc2c(cc1-3)OCO2 [Berberine chloride] | 0.33 |
| CN(C)c1ccc(O)c2c1C[C@H]1C[C@H]3[C@H](N(C)C)C(=O)C(C(N)=O)=C(O)[C@@]3(O)C(=O)C1=C2O [Minocycline HCl] | 0.32 |
| CC[C@H]1OC(=O)C[C@@H](O)[C@H](C)[C@@H](O[C@@H]2O[C@H](C)[C@@H](O)[C@H](N(C)C)[C@H]2O)[C@@H](CCN2C[C@H](C)C[C@H](C)C2)C[C@@H](C)C(=O)/C=C/C(C)=C/[C@@H]1CO[C@@H]1O[C@H](C)[C@@H](O)[C@@H](OC)[C@H]1OC [Tilmicosin] | -0.16 |
| CCCCCCCCCC(=O)N[C@@H](Cc1c[nH]c2ccccc12)C(=O)N[C@H](CC(N)=O)C(=O)N[C@@H](CC(=O)O)C(=O)N[C@@H]1C(=O)NCC(=O)N[C@@H](CCCN)C(=O)N[C@@H](CC(=O)O)C(=O)N[C@H](C)C(=O)N[C@@H](CC(=O)O)C(=O)NCC(=O)N[C@H](CO)C(=O)N[C@@H]([C@H](C)CC(=O)O)C(=O)N[C@@H](CC(=O)c2ccccc2N)C(=O)O[C@@H]1C [Daptomycin] | 0.17 |
| O=C1NC(=O)C(c2ccccc2)(c2ccccc2)N1 [Phenytoin] | 0.07 |
| NC(=O)c1cn(Cc2c(F)cccc2F)nn1 [Rufinamide] | 0.02 |
| COCC1=C(C(=O)OC(C)OC(=O)OC(C)C)N2C(=O)[C@@H](NC(=O)/C(=N\OC)c3csc(N)n3)[C@H]2SC1 (stereo not given in full) [Cefpodoxime proxetil] | 0.5 |
| NC[C@H]1O[C@H](O[C@H]2[C@H](O)[C@@H](O[C@H]3O[C@H](CO)[C@@H](O)[C@H](N)[C@H]3O)[C@H](N)C[C@@H]2N)[C@H](N)C[C@@H]1O [Tobramycin] | 0.73 |
| C[C@]12CC[C@@H]3c4ccc(O)cc4CC[C@H]3[C@@H]1CCC2=O [Estrone] | -0.44 |
| CCc1cccc2c3c([nH]c12)C(CC)(CC(=O)O)OCC3 (stereo not given) [Etodolac] | -0.55 |
| Cc1onc(-c2c(F)cccc2Cl)c1C(=O)N[C@@H]1C(=O)N2[C@@H]1SC(C)(C)[C@@H]2C(=O)O [Flucloxacillin sodium] | 1.08 |
| Nc1c(CC(=O)O)cccc1C(=O)c1ccc(Br)cc1 [Bromfenac Sodium] | 0.38 |
| COc1cc2c(cc1OC)C(=O)C(CC1CCN(Cc3ccccc3)CC1)C2 (stereo not given) [Donepezil] | 1.61 |
| COC(=O)C1=C(C)NC(C)=C(C(=O)OC(C)(C)CN(C)CCC(c2ccccc2)c2ccccc2)C1c1cccc([N+](=O)[O-])c1 (stereo not given) [Lercanidipine] | 0.27 |
| CN(C)CCC=C1c2ccccc2CCc2ccccc21 [Amitriptyline HCl] | 0.09 |
| CCn1cc(C(=O)O)c(=O)c2cc(F)c(N3CCN(C)CC3)cc21 [Pefloxacin Mesylate] | -0.16 |
| O=C(c1ccc(OCCN2CCCCC2)cc1)c1c(-c2ccc(O)cc2)sc2cc(O)ccc12 [Raloxifene HCl] | 0.58 |
| CS(=O)(=O)c1ccc([C@@H](O)[C@@H](CO)NC(=O)C(Cl)Cl)cc1 [Thiamphenicol] | -0.68 |
| CC[C@H](C)C(=O)O[C@H]1C[C@H](O)C=C2C=C[C@H](C)[C@H](CC[C@@H](O)C[C@@H](O)CC(=O)O)[C@H]21 [Pravastatin sodium] | 0.01 |
| Clc1ccc2c(N3CCN(CCCN4CCN(c5ccnc6cc(Cl)ccc56)CC4)CC3)ccnc2c1 [Piperaquine phosphate] | 1.85 |
